Assay results published in the supplement of paper PMC10849652.
The full data set covers some 7,900 targets. This sample favours those with a hit. About 0.6% of all pairs of compound and target were hits.

compound: c1cn2cc(-c3ccc4cn[nH]c4c3)nc(Nc3ccc(N4CCOCC4)cc3)c2n1 [entospletinib]; assay: log2 fold change, soluble protein after heating vs DMSO (PISA); higher = thermal stabilisation; K562 cells, 10 uM, 30 min; active = over 0.2 and 3.5 SD of the protein, either way, in both replicates (recomputed)
Procedure, shortened: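 Quantification of soluble protein used TMTpro 16plex LC-MS/MS, with channel sums equalised. Samples were the supernatant after 21,000xg for 90 min of pooled aliquots from K562 cells (2×10^6 cells/mL) treated with 10 μM compound for 30 min, heated for 3 min over 48°C-58°C, and extracted in PBS with 0.5% NP-40 at 4°C. Values, from duplicates, describe thermal stability against control samples on a log2 fold-change scale.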

UniProt Q86Y07, sequence (Q86Y07 whole entry, looked up): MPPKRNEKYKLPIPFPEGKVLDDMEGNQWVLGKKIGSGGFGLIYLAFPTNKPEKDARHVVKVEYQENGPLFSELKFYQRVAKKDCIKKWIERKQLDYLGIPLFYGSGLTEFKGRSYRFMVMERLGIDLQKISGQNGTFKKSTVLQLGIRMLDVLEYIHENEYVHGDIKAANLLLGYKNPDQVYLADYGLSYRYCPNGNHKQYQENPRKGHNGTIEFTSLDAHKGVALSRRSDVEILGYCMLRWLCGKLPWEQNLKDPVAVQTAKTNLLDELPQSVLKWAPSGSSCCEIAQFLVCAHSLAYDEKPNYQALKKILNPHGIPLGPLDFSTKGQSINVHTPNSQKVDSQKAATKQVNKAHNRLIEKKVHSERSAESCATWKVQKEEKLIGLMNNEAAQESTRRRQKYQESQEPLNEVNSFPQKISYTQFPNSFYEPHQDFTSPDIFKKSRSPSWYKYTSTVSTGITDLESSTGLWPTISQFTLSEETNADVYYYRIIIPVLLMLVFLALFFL
UniProt Q6VEQ5, sequence (Q6VEQ5 whole entry, looked up): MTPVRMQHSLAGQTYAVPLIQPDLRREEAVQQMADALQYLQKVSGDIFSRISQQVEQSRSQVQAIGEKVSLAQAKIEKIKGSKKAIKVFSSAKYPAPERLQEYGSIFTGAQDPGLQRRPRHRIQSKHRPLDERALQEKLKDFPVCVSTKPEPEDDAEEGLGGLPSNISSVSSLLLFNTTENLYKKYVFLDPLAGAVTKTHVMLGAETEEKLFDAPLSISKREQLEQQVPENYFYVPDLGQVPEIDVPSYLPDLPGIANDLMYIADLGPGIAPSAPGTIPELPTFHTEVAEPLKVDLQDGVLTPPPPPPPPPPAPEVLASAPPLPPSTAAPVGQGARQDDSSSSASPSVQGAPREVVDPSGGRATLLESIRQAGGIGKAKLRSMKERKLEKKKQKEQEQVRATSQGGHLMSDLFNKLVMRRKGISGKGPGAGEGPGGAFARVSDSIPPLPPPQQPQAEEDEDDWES
UniProt Q9HAV4, sequence (Q9HAV4 whole entry, looked up): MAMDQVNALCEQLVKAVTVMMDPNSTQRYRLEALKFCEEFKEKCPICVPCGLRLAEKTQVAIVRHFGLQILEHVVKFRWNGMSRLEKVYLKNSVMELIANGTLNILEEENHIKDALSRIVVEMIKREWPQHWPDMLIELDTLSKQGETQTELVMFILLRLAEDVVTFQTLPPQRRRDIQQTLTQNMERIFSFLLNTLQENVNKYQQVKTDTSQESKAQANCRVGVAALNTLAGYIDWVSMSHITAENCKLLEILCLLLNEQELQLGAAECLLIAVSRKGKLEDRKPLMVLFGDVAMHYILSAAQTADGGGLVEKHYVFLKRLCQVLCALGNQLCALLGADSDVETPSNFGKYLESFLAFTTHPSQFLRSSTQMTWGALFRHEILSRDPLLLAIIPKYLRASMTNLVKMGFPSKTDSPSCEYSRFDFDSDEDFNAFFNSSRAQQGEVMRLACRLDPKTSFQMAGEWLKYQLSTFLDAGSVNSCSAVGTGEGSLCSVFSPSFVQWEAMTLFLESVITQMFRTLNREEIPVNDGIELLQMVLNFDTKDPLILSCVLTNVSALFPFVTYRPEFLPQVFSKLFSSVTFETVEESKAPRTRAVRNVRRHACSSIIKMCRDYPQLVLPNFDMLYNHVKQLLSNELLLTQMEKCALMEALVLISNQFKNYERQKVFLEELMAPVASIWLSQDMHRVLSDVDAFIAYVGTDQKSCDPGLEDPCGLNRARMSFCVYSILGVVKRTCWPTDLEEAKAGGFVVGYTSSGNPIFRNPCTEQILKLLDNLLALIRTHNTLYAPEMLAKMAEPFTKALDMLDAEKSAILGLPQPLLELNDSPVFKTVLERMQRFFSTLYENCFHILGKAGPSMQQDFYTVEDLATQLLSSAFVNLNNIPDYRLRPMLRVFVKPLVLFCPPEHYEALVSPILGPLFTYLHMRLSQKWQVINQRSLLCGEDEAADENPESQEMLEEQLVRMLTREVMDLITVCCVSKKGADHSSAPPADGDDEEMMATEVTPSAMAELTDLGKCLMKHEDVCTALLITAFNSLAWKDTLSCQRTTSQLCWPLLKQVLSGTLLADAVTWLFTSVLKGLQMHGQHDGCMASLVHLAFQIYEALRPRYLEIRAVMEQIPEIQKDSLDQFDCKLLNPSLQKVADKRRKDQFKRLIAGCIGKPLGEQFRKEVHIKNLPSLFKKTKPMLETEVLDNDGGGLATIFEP
UniProt Q9Y5L0, sequence (Q9Y5L0 whole entry, looked up): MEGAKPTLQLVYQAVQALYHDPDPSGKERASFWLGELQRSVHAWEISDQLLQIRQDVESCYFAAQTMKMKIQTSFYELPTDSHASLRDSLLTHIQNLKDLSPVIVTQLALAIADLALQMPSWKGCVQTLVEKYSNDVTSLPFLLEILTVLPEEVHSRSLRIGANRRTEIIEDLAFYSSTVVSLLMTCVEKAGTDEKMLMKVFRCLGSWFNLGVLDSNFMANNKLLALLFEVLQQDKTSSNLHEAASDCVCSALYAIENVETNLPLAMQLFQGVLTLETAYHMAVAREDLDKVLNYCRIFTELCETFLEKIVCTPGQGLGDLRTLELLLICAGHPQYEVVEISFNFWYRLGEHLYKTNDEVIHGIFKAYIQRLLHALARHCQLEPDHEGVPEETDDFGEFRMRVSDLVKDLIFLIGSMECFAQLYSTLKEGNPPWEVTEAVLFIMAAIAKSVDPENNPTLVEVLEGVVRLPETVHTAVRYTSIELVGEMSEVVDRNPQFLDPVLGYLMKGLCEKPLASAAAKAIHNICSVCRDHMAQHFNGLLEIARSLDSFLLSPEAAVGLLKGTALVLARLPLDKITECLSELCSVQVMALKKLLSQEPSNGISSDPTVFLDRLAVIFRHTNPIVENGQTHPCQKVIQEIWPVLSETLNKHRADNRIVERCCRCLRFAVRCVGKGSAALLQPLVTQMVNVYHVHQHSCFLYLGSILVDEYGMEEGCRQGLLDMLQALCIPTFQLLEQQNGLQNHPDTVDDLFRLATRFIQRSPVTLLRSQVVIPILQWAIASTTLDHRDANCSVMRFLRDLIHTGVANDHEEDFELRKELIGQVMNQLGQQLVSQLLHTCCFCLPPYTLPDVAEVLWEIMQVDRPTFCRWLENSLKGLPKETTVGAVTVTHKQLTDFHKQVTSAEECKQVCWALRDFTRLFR
UniProt O95379, sequence (O95379 whole entry, looked up): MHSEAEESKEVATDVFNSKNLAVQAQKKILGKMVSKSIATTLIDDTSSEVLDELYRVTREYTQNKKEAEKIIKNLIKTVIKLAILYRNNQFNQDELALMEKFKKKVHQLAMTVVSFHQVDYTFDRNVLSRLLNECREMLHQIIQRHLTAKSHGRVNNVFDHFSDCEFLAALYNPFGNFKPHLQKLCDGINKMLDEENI
UniProt Q96AX1, sequence (Q96AX1 whole entry, looked up): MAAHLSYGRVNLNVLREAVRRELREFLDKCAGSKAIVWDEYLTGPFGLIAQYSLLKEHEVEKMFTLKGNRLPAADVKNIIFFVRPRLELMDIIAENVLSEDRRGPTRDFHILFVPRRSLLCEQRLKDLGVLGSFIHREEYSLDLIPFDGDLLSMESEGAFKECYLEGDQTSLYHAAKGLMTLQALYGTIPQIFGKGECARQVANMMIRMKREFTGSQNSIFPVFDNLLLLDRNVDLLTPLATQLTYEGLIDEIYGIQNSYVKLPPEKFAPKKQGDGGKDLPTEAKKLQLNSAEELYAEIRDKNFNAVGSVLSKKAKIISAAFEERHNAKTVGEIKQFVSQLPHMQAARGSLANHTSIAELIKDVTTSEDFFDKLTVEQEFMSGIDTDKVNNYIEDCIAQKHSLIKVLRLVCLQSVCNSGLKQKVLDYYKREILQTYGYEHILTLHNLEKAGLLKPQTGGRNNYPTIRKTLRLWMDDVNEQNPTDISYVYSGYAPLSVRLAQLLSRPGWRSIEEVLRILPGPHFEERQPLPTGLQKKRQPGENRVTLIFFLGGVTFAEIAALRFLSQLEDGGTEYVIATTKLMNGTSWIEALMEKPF
UniProt O43396, sequence (O43396 whole entry, looked up): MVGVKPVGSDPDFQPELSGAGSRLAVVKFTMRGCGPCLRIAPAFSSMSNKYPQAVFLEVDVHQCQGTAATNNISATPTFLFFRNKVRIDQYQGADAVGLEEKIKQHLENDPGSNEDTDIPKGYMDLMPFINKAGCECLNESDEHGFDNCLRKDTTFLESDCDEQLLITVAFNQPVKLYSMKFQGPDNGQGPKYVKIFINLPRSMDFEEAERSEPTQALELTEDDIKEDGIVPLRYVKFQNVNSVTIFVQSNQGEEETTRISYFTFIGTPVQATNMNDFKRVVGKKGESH
UniProt Q15061, sequence (Q15061 whole entry, looked up): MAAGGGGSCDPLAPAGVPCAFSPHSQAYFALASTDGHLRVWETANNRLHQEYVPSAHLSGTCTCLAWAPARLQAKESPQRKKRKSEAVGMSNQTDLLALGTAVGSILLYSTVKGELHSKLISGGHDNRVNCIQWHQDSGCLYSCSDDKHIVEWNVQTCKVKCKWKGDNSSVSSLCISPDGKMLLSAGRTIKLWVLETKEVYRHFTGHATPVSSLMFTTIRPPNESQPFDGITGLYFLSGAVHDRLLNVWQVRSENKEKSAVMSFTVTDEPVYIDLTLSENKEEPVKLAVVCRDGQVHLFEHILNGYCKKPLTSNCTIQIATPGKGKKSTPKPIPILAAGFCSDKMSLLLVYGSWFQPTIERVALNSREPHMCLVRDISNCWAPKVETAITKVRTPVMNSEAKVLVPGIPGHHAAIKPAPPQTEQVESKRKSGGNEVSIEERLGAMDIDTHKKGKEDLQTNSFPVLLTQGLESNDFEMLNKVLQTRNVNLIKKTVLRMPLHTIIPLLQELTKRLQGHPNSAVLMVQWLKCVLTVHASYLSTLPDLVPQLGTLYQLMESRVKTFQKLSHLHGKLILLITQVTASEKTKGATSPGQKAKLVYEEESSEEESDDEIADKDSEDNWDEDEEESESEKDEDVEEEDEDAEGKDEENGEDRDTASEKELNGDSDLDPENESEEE
UniProt Q8N4H5, sequence (Q8N4H5 whole entry, looked up): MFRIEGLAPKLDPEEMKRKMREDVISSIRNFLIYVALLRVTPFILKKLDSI

log2 fold change, inactive:
WASH2P (UniProt Q6VEQ5) 0.015
WDR18 (UniProt Q9BV38) -0.061
XRCC6 (UniProt P12956) 0
TMEM214 (UniProt Q6NUQ4) -0.015
U2AF2 (UniProt P26368) 0.107
XPOT (UniProt O43592) 0.032
TSG101 (UniProt Q99816) -0.014
UXT isoform 2 (UniProt Q9UBK9) -0.012
TOMM20 (UniProt Q15388) 0.069
USP48 (UniProt Q86UV5) -0.055
TMEM87B (UniProt Q96K49) 0.063
TTI1 (UniProt O43156) 0.1
TXNL1 (UniProt O43396) 0.034
VPS11 (UniProt Q9H270) 0.04
XPNPEP1 isoform 3 (UniProt Q9NQW7) -0.027
USP3 (UniProt Q9Y6I4) -0.003
TNPO3 (UniProt Q9Y5L0) -0.048
TYW1 (UniProt Q9NV66) 0.003
UCHL5 (UniProt Q9Y5K5) -0.023
XPO5 (UniProt Q9HAV4) 0.001
TUBA4A (UniProt C9JJQ8) -0.27
UBE2Q1 (UniProt Q7Z7E8) 0.007
VPS33A (UniProt Q96AX1) 0.099
VRK2 (UniProt Q86Y07) -0.078
UBLCP1 (UniProt Q8WVY7) -0.013
TOMM5 isoform 2 (UniProt Q8N4H5) -0.033
TSFM (UniProt P43897) -0.191
UBE4B isoform 4 (UniProt O95155) -0.03
TRAPPC8 (UniProt Q9Y2L5) 0.004
TNNC2 (UniProt P02585) -0.038
UBE4A isoform 2 (UniProt Q14139) -0.043
TMEM173 (UniProt Q86WV6) -0.022
UFL1 (UniProt O94874) -0.025
TMEM177 (UniProt Q53S58) 0.02
UBXN8 (UniProt O00124) -0.231
WARS1 (UniProt G3V5U1) 0.342
WDR43 (UniProt Q15061) -0.048
TNFAIP8 isoform 4 (UniProt O95379) 0.036
VPS53 isoform 4 (UniProt Q5VIR6) 0.003
